In PubChem BioAssay (EPA / NIEHS):
Values joined by “and” are separate entries in the source; they are usually repeats but may differ in a detail not shown here. Equal values may be shown once. Records with an inconclusive call do not appear. The source holds several records for some structures; these can differ, active in one and inactive in another. Active and inactive are the calls of the source. How the source made its calls: active means hit-call score of the fitted dose curve at least 0.9, where 1 is the maximum; inconclusive means response in the unintended direction; inactive means score below 0.9.

What was measured:
[1] = ATG_M_06_XSP2: Attagene TRANS-FACTORIAL Multi-Species (XSP2) HepG2 Assay for M06 Transcription Factor (Internal Marker) (AID 2283811);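 further: hits are increases in signal above the DMSO baseline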
In short: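 HepG2, multiplexed reporter transfection; 24 h dosing; AR stimulated with 3 nM 6-alpha-fluorotestosterone + 1.5 nM norgestrel; RNA → RT-PCR → 6-FAM primer extension → HpaI → CE. Positive direction vs DMSO.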

[2] = tested on: turtle Estrogen Receptor (ERa), gene 101933533; assay: ATG_trERa_XSP2: Attagene TRANS-FACTORIAL Multi-Species (XSP2) HepG2 Assay for turtle Estrogen Receptor (ERa) (AID 2283812);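 further: human HepG2 liver cells transiently expressing turtle ERa-Gal4 chimeric receptor; actives raise reporter signal above DMSO so AC50 reflects agonist activity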
In short: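 HepG2 cells transiently transfected with GAL4-UAS reporter units expressing turtle ERa-Gal4 chimera. Reporter mRNA measured after 24 h dosing by RT-PCR, fluorescent labelling and capillary electrophoresis; gain of signal fitted versus DMSO.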

[3] = target: Estrogen receptor beta (Homo sapiens) (UniProt Q92731); assay: ATG_hERb_XSP2: Attagene TRANS-FACTORIAL Multi-Species (XSP2) HepG2 Assay for human Estrogen Receptor (ERb) (AID 2283813);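 further: actives raise reporter mRNA above DMSO so AC50 reflects agonist induction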
In short: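 HepG2 cells transiently transfected with GAL4-UAS reporter units and chimeric human ERb-Gal4, 24 h exposure. Reporter mRNA quantified by RT-PCR with FAM labelling, HpaI digestion and capillary electrophoresis; gain of signal versus DMSO.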

[4] = target: GAL4 Transcription Factor (Internal Marker), GAL4 (gene 855828) (UniProt P04386); assay: ATG_GAL4_XSP2: Attagene TRANS-FACTORIAL Multi-Species (XSP2) HepG2 Assay for GAL4 Transcription Factor (Internal Marker) (AID 2283814);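 further: GAL4 reporter mRNA background control in MRTU transfected cells not a receptor target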
In short: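 HepG2 cells transiently transfected with GAL4-UAS reporter units, stimulated with 3 nM 6-alpha-fluorotestosterone plus 1.5 nM norgestrel, dosed 24 h. Reporter mRNA by RT-PCR/capillary electrophoresis; gain-of-signal fit versus DMSO, background control.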

[5] = target: zebrafish Estrogen Receptor (ER1), esr1 (gene 259252) (UniProt P57717); assay: ATG_zfER1_XSP2: Attagene TRANS-FACTORIAL Multi-Species (XSP2) HepG2 Assay for zebrafish Estrogen Receptor (ER1) (AID 2283816)
In short: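 HepG2 cells transiently transfected with a GAL4-UAS reporter and a chimeric zebrafish ER1-Gal4 construct, dosed 24 h. Reporter mRNA quantified by RT-PCR, labelling, HpaI digestion and capillary electrophoresis, relative to DMSO.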

[6] = target: chicken Estrogen Receptor (ERa), ESR1 (gene 396099) (UniProt P06212); assay: ATG_chERa_XSP2: Attagene TRANS-FACTORIAL Multi-Species (XSP2) HepG2 Assay for chicken Estrogen Receptor (ERa) (AID 2283817);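 further: actives raise reporter signal above DMSO so AC50 reflects ER activation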
In short: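 Transient MRTU transfection of HepG2 → 24 h chemical dosing → TriZol RNA, oligo(dT) RT → PCR, 6-FAM primer extension, HpaI digest → CE quantitation of chicken ERa-Gal4-driven reporter mRNA. Positive direction vs DMSO.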

[7] = tested on: zebrafish Estrogen Receptor (ER2a), gene 317734; assay: ATG_zfER2a_XSP2: Attagene TRANS-FACTORIAL Multi-Species (XSP2) HepG2 Assay for zebrafish Estrogen Receptor (ER2a) (AID 2283818);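 further: hits raise reporter mRNA so AC50 reflects activation of zebrafish ER2a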
In short: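 HepG2 cells transiently transfected with GAL4-UAS reporter units and chimeric zebrafish ER2a-Gal4, exposed 24 h; medium contains 3 nM 6-alpha-fluorotestosterone and 1.5 nM norgestrel. Reporter mRNA quantified by RT-PCR, HpaI digestion, capillary electrophoresis; gain versus DMSO.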

[8] = tested on: frog Estrogen Receptor (ER), gene 398734; assay: ATG_frER1_XSP2: Attagene TRANS-FACTORIAL Multi-Species (XSP2) HepG2 Assay for frog Estrogen Receptor (ER) (AID 2283821);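 further: hits raise reporter mRNA above DMSO baseline so potency means agonist or activator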
In short: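 Steps: transfect HepG2 with multiple reporter transcription units; treat with chemical for 24 h; isolate RNA, reverse-transcribe, PCR-amplify, label with 6-FAM, digest with HpaI; resolve fragments by capillary electrophoresis. Signal is scored against DMSO.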

[9] = tested on: zebrafish Estrogen Receptor (ER2b), gene 317733; assay: ATG_zfER2b_XSP2: Attagene TRANS-FACTORIAL Multi-Species (XSP2) HepG2 Assay for zebrafish Estrogen Receptor (ER2b) (AID 2283823);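 further: fitted upward as reporter gain over DMSO so potency reflects activation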
In short: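 Transcriptional induction measured as reporter mRNA (RT-PCR, fluorescent capillary electrophoresis) in transiently transfected HepG2 cells after 24 h dosing; DMSO served as negative control and baseline.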

[10] = tested on: zebrafish Peroxisome Proliferator-activated Receptor gamma (PPARg), gene 557037; assay: ATG_zfPPARg_XSP1: Attagene TRANS-FACTORIAL Multi-Species (XSP1) HepG2 Assay for zebrafish Peroxisome Proliferator-activated Receptor gamma (PPARg) (AID 2283801)
In short: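 HepG2 cells transiently transfected with GAL4-UAS reporter units including a zebrafish PPARg–GAL4 chimera, dosed 24 h with 3 nM 6-alpha-fluorotestosterone present. Reporter mRNA quantified by RT-PCR, FAM labelling, HpaI digestion and capillary electrophoresis; induction versus DMSO.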

[11] = target: mouse Peroxisome Proliferator-activated Receptor gamma (PPARg), Pparg (gene 19016) (UniProt P37238); assay: ATG_mPPARg_XSP1: Attagene TRANS-FACTORIAL Multi-Species (XSP1) HepG2 Assay for mouse Peroxisome Proliferator-activated Receptor gamma (PPARg) (AID 2283802)
In short: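 HepG2 cells transiently transfected with GAL4-UAS reporter units driven by mouse PPARg–GAL4 chimera; 3 nM 6-alpha-fluorotestosterone present. After 24 h dosing, reporter mRNA quantified by RT-PCR, fluorescent labelling and capillary electrophoresis; gain of signal versus DMSO.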

[12] = target: Nuclear receptor subfamily 1 group I member 2 (Mus musculus) (UniProt O54915); assay: ATG_mPXR_XSP1: Attagene TRANS-FACTORIAL Multi-Species (XSP1) HepG2 Assay for mouse Pregnane X Receptor (PXR) (AID 2283803)
In short: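 Transiently transfected HepG2 cells expressing a receptor-Gal4 chimera drive a GAL4-UAS reporter; 3 nM 6-alpha-fluorotestosterone included. Reporter mRNA read 24 h post-dose by RT-PCR and capillary electrophoresis; gain of signal relative to DMSO.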

[13] = tested on: turtle Thyroid Hormone Receptor, alpha (TRa), gene 101949057; assay: ATG_trTRa_XSP1: Attagene TRANS-FACTORIAL Multi-Species (XSP1) HepG2 Assay for turtle Thyroid Hormone Receptor, alpha (TRa) (AID 2283806)
In short: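 HepG2 cells transiently transfected with GAL4-UAS reporter units and chimeric receptor-Gal4 constructs, with 3 nM 6-alpha-fluorotestosterone present. Reporter mRNA was quantified 24 h after dosing by RT-PCR, 6-FAM labelling and capillary electrophoresis; gain of signal versus DMSO.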

[14] = target: zebrafish Thyroid Hormone Receptor alpha (TRa), thraa (gene 30670) (UniProt Q98867); assay: ATG_zfTRa_XSP1: Attagene TRANS-FACTORIAL Multi-Species (XSP1) HepG2 Assay for zebrafish Thyroid Hormone Receptor alpha (TRa) (AID 2283807)
In short: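 HepG2 cells transiently transfected with GAL4-UAS reporter units including a zebrafish TRa–Gal4 chimera, dosed 24 h with 3 nM 6-alpha-fluorotestosterone present. Reporter mRNA quantified by RT-PCR and capillary electrophoresis; gain versus DMSO.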

[15] = target: human Thyroid hormone Receptor beta (TRb), THRB (gene 7068) (UniProt P10828); assay: ATG_hTRb_XSP1: Attagene TRANS-FACTORIAL Multi-Species (XSP1) HepG2 Assay for human Thyroid hormone Receptor beta (TRb) (AID 2283808)
In short: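 HepG2 cells transiently transfected with reporter units driving GAL4-UAS reporters for chimeric NR-Gal4 proteins; 24 h chemical exposure with 3 nM 6-alpha-fluorotestosterone present. Reporter mRNA quantified by RT-PCR and capillary electrophoresis, gain of signal versus DMSO.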

[16] = target: zebrafish Thyroid Hormone Receptor beta (TRb), thrb (gene 30607) (UniProt Q9PVE4); assay: ATG_zfTRb_XSP1: Attagene TRANS-FACTORIAL Multi-Species (XSP1) HepG2 Assay for zebrafish Thyroid Hormone Receptor beta (TRb) (AID 2283809)
In short: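 HepG2 cells transiently transfected with multiplexed GAL4-UAS reporter units expressing chimeric zebrafish TRb–Gal4. Dosed 24 h with 3 nM 6-alpha-fluorotestosterone present; reporter mRNA measured by RT-PCR, HpaI digestion and capillary electrophoresis; gain of signal versus DMSO.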

[17] = ATG_XTT_Cytotoxicity_XSP1: Cytotoxicity Assessment in the Attagene TRANS-FACTORIAL Multi-Species (XSP1) HepG2 Assay (AID 2283810)
In short: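 XTT viability readout taken at 24 hours post-dosing in HepG2 liver cells co-treated with 3 nM 6-alpha-fluorotestosterone. Signal loss relative to DMSO controls reflects cytotoxicity.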

[18] = tested on: chicken Androgen Receptor (AR), gene 422165; assay: ATG_chAR_XSP2: Attagene TRANS-FACTORIAL Multi-Species (XSP2) HepG2 Assay for chicken Androgen Receptor (AR) (AID 2283819);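 further: hits raise reporter mRNA above DMSO so potency is for activation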
In short: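 HepG2 cells transiently transfected with chicken AR–GAL4 chimeric reporter constructs, stimulated with 3 nM 6-alpha-fluorotestosterone plus 1.5 nM norgestrel, dosed 24 h. Reporter mRNA quantified by RT-PCR and capillary electrophoresis; gain of signal fitted versus DMSO.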

[19] = ATG_M_19_XSP2: Attagene TRANS-FACTORIAL Multi-Species (XSP2) HepG2 Assay for M32 Transcription Factor (Internal Marker) (AID 2283822)
In short: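 Internal background marker in a multi-species nuclear receptor TRANS panel: transfected HepG2 cells exposed 24 h, with 3 nM 6-alpha-fluorotestosterone and 1.5 nM norgestrel present. Readout is RT-PCR of reporter transcripts resolved by capillary electrophoresis, gain-of-signal versus DMSO.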

[20] = tested on: turtle Androgen Receptor (AR), gene 101947425; assay: ATG_trAR_XSP2: Attagene TRANS-FACTORIAL Multi-Species (XSP2) HepG2 Assay for turtle Androgen Receptor (AR) (AID 2283815);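 on AC50: potency for gain of reporter signal meaning activation above DMSO baseline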
In short: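 HepG2 cells transiently transfected with GAL4-UAS reporter units for chimeric NR-Gal4 receptors; 24 h dosing in presence of 3 nM 6-alpha-fluorotestosterone and 1.5 nM norgestrel. Reporter mRNA by RT-PCR and capillary electrophoresis, gain of signal versus DMSO.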

Measured: AC50

chicken Estrogen Receptor (ERa), ESR1 (gene 396099), sequence (P06212 whole entry, looked up, the tested form may be a part): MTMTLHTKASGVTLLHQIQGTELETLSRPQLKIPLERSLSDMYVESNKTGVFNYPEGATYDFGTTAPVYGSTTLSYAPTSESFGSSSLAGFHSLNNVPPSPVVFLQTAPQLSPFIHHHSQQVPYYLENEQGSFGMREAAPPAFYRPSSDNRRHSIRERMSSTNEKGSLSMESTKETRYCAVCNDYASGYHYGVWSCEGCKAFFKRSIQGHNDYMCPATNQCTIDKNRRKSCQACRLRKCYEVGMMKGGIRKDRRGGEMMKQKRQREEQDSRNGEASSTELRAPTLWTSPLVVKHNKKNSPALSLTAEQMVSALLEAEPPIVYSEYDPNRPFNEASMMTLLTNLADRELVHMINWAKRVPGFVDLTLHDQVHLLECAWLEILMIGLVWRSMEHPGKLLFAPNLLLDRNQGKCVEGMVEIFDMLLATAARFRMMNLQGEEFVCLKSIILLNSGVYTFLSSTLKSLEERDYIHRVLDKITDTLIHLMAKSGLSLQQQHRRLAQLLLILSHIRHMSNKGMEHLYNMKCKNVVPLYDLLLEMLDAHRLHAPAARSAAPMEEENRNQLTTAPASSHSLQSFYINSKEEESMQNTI
Estrogen receptor beta (Homo sapiens), sequence (Q92731 whole entry, looked up, the tested form may be a part): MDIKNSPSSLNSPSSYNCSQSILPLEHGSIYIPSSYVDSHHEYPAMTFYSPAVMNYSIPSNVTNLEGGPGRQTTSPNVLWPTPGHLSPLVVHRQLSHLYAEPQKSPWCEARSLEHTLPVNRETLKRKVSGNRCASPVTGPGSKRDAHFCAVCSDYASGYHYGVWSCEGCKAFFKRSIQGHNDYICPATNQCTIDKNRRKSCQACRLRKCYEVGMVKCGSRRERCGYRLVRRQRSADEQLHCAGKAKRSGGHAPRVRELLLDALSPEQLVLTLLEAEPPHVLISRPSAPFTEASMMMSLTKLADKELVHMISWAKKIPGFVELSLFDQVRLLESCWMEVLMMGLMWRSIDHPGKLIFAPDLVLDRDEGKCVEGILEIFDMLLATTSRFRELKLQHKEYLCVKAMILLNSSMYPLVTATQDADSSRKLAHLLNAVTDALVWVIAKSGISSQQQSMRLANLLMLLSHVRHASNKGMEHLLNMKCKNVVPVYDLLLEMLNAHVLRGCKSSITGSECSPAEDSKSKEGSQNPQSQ
zebrafish Estrogen Receptor (ER1), esr1 (gene 259252), sequence (P57717 whole entry, looked up, the tested form may be a part): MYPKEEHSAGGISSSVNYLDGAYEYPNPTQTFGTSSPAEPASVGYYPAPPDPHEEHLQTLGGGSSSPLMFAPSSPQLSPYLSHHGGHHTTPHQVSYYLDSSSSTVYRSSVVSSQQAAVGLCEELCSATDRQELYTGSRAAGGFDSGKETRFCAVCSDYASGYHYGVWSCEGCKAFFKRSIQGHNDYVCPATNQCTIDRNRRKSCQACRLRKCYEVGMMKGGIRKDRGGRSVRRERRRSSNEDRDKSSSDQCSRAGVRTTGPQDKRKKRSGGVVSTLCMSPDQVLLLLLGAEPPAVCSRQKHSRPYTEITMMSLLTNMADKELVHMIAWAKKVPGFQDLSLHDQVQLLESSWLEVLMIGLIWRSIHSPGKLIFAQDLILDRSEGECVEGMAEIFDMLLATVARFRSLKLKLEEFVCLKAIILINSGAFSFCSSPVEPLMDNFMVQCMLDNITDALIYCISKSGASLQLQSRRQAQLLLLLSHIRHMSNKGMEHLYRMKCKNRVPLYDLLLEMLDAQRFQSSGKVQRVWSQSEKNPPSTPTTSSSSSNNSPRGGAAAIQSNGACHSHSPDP
GAL4 Transcription Factor (Internal Marker), GAL4 (gene 855828), sequence (P04386 whole entry, looked up, the tested form may be a part): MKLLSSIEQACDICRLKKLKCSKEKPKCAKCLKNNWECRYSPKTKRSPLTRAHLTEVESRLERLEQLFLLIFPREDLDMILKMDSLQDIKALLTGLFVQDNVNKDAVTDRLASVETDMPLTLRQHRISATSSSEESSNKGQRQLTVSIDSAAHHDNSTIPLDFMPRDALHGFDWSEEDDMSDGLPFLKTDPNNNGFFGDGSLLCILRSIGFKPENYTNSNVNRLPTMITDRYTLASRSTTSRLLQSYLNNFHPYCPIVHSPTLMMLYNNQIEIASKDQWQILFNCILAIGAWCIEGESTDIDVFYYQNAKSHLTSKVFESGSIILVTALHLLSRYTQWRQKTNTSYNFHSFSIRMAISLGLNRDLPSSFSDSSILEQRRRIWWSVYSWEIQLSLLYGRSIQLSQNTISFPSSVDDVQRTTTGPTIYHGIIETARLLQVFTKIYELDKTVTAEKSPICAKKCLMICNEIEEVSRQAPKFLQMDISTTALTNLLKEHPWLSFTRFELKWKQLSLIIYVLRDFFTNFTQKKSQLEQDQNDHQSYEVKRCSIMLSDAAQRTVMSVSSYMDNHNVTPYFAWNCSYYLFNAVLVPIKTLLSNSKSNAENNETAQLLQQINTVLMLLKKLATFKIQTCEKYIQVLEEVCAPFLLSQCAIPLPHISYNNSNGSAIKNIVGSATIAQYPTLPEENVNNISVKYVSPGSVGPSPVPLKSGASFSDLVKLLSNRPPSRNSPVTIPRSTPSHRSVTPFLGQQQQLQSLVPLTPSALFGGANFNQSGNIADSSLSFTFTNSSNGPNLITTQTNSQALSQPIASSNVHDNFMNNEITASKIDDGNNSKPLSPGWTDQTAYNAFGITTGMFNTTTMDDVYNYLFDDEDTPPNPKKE
zebrafish Thyroid Hormone Receptor beta (TRb), thrb (gene 30607), sequence (Q9PVE4 whole entry, looked up, the tested form may be a part): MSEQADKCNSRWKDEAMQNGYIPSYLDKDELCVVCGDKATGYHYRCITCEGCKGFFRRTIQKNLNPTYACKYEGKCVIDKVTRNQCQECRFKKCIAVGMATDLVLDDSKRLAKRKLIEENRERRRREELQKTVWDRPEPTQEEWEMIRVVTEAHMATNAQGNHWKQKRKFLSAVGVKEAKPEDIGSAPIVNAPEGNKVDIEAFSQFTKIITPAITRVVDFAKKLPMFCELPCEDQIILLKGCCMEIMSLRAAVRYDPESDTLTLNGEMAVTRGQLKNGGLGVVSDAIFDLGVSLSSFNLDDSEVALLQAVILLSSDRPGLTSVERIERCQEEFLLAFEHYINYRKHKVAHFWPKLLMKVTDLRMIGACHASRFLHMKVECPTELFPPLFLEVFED
human Thyroid hormone Receptor beta (TRb), THRB (gene 7068), sequence (P10828 whole entry, looked up, the tested form may be a part): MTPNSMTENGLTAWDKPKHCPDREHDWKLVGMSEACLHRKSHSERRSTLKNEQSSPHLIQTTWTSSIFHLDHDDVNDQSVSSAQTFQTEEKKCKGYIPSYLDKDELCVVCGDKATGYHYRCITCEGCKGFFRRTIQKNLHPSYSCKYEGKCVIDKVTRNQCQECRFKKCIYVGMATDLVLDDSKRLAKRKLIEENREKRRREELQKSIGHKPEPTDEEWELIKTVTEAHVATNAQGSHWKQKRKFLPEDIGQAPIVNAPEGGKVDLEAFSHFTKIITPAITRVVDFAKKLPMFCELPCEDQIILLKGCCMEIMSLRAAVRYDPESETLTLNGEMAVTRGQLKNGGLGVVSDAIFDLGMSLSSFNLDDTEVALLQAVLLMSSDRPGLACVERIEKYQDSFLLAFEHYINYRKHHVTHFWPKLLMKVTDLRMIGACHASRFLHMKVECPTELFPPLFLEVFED
mouse Peroxisome Proliferator-activated Receptor gamma (PPARg), Pparg (gene 19016), sequence (P37238 whole entry, looked up, the tested form may be a part): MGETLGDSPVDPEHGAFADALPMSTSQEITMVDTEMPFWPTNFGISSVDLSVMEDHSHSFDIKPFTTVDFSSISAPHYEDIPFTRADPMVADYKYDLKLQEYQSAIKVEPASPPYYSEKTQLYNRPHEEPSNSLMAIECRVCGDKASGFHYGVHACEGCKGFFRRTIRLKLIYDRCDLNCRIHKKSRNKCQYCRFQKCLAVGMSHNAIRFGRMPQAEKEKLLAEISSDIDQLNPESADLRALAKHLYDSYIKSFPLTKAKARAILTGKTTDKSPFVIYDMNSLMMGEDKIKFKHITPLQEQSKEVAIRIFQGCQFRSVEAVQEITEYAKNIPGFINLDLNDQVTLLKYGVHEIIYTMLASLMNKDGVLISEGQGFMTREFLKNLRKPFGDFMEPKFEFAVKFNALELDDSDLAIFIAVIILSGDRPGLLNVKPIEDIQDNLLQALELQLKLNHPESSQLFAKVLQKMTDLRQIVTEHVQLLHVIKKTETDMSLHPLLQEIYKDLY
Nuclear receptor subfamily 1 group I member 2 (Mus musculus), sequence (O54915 whole entry, looked up, the tested form may be a part): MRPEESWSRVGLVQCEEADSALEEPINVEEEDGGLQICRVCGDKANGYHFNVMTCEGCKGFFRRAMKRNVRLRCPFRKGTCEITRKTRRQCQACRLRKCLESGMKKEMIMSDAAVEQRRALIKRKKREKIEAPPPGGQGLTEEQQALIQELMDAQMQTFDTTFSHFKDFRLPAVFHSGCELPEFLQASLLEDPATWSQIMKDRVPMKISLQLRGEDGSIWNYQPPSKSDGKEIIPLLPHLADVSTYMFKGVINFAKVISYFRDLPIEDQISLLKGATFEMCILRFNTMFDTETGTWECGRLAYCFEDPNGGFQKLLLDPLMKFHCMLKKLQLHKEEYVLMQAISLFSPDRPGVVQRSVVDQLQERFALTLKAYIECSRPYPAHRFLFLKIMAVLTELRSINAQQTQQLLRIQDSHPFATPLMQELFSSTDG
zebrafish Thyroid Hormone Receptor alpha (TRa), thraa (gene 30670), sequence (Q98867 whole entry, looked up, the tested form may be a part): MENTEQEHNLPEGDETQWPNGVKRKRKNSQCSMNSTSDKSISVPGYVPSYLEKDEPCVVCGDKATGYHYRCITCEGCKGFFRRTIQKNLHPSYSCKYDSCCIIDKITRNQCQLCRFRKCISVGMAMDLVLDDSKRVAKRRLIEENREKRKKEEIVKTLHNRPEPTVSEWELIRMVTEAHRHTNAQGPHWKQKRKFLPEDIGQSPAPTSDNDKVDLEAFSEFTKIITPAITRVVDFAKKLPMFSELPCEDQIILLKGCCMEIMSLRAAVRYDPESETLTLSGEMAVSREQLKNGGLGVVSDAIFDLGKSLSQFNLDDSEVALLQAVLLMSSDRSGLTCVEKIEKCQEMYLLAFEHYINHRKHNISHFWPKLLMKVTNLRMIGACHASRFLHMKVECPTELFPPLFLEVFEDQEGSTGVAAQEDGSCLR

c1ccc2c(c1)Nc1ccccc1S2
active: [2] 10.7 µM and 6.48 µM | [3] 27.2 µM and 5.66 µM | [6] 11.3 µM and 4.72 µM | [7] 19 µM and 6.16 µM | [8] 14.7 µM and 13.2 µM | [9] 52.1 µM and 27.9 µM
inactive: [1] | [4] | [5]

O=P(Oc1ccccc1)(Oc1ccccc1)Oc1ccccc1
active: [10] 8.08 µM | [11] 6.18 µM | [12] 0.367 µM | [14] 25.4 µM | [9] 7.88 µM
not listed: [2] | [3] | [8] | [19] | [20]
inactive: all other assays above

CCCCc1ccc(O)cc1
inactive: [1]
active: [2] 2.42 µM and 3.02 µM | [3] 2.45 µM and 2.3 µM | [5] 69.6 µM and 7.15 µM | [6] 3.21 µM and 1.79 µM | [7] 6.3 µM and 1.66 µM | [8] 1.96 µM and 1.08 µM | [9] 12.5 µM and 5.32 µM

CC(C)(C)c1ccc(O)cc1
active: [2] 6.07 µM and 4.64 µM | [5] 170 µM and 51.1 µM | [6] 4.76 µM and 6.06 µM | [8] 26.6 µM | [9] 34.3 µM and 13.7 µM
inactive: [1] | [7] | [8]

CCC(C)(C)c1ccc(O)cc1
inactive: [4] | [7] | [18] | [19]
active: [2] 4.29 µM and 1.92 µM | [3] 44.4 µM and 3.05 µM | [5] 34.1 µM and 7.34 µM | [6] 3.58 µM and 2.33 µM | [8] 25.9 µM and 2.38 µM | [9] 13.9 µM and 3.03 µM

O=S(=O)(c1ccc(O)cc1)c1ccc(O)cc1
inactive: [1] | [20] | [18]
active: [2] 2.98 µM and 2.14 µM | [3] 1.66 µM and 1.76 µM | [20] 27 µM | [5] 41.8 µM and 17.2 µM | [6] 2.24 µM and 2.5 µM | [7] 5.32 µM and 3.79 µM | [18] 27.1 µM | [8] 2.94 µM and 894 nM | [9] 6.5 µM and 3.07 µM
